# PMC7862700, “An all-to-all approach to the identification of sequence-specific readers for epigenetic DNA modifications on cytosine”
# Experiments:
# Experiment in all cases: DAPPL (digital affinity profiling via proximity ligation, sequencing); 10 mM Tris-HCl pH 7.5, 50 mM NaCl, 1 mM DTT, 4% glycerol, room temperature, 30 min; GST-TFs on glutathione beads, 16-mer random dsDNA library, 0.1% formaldehyde crosslink after washing; high values mean tight binding
# FLI1 = target: T1, FLI1 (Homo sapiens, UniProt Q01543 1-452); details: protein: recombinant; tags: N-terminal GST; dsDNA, one strand shown
# T1 sequence: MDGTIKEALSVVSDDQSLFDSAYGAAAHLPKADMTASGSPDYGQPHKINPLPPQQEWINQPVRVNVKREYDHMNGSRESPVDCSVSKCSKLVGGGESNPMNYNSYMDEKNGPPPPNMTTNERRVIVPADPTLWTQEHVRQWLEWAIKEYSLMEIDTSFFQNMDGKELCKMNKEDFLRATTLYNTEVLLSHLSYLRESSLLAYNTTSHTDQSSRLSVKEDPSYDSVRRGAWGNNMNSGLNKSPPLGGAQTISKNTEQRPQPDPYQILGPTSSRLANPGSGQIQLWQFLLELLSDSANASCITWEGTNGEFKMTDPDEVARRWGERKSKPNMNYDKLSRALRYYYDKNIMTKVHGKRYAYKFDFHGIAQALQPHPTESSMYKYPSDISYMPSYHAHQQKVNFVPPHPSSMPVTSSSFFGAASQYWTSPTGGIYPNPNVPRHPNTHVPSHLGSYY
# In short: (§1)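 Beads coated with glutathione captured GST-fused human transcription factors that had been expressed in yeast, and the factors were then given DNA barcodes and pooled with a tag-only sample. The pools were incubated with 200 nmole of a random double-stranded 16-mer DNA library in Tris/NaCl/DTT/glycerol buffer for 30 min at room temperature, washed, crosslinked with 0.1% formaldehyde and proximity-ligated with BsaI/T4 ligase at 37 °C for 1 h. PCR amplification and Illumina NextSeq500 sequencing came last. Binding signal is each hexamer's read frequency for a factor divided by its frequency for the tag-only sample.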
# ELK1 = target: T2, ELK1 (Homo sapiens, UniProt P19419 1-428); details: protein: recombinant; tags: N-terminal GST; dsDNA, one strand shown
# T2 sequence: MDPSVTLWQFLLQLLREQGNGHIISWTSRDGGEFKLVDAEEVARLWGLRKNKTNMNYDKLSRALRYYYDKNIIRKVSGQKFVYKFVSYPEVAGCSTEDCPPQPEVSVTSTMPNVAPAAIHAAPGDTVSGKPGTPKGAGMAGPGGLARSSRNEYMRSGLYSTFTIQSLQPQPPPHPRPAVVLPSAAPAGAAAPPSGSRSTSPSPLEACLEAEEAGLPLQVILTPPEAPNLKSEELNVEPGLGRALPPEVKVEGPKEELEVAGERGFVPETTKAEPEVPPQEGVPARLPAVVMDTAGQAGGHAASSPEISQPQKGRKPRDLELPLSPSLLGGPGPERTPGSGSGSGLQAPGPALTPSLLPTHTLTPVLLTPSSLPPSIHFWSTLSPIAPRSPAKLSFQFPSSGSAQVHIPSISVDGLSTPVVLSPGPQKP
# In short: as §1
# GABPA = target: T3, GABPA (Homo sapiens, UniProt Q06546 1-454); details: protein: recombinant; tags: N-terminal GST; dsDNA, one strand shown
# T3 sequence: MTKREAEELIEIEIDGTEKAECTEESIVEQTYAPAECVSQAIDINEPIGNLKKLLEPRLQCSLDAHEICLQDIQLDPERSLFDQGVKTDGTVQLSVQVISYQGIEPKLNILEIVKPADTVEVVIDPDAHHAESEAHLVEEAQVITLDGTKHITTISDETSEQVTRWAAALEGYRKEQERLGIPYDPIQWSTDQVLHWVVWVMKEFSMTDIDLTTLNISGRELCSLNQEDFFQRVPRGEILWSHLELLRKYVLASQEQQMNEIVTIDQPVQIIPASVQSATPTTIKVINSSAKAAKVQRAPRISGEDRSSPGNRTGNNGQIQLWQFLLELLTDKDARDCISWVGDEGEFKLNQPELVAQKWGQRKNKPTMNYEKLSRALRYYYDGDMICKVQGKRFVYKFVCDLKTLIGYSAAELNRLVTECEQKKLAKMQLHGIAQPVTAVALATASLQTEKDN
# In short: as §1
# ERG = target: T4, ERG (Homo sapiens, UniProt P11308 1-479); details: protein: recombinant; tags: N-terminal GST; dsDNA, one strand shown
# T4 sequence: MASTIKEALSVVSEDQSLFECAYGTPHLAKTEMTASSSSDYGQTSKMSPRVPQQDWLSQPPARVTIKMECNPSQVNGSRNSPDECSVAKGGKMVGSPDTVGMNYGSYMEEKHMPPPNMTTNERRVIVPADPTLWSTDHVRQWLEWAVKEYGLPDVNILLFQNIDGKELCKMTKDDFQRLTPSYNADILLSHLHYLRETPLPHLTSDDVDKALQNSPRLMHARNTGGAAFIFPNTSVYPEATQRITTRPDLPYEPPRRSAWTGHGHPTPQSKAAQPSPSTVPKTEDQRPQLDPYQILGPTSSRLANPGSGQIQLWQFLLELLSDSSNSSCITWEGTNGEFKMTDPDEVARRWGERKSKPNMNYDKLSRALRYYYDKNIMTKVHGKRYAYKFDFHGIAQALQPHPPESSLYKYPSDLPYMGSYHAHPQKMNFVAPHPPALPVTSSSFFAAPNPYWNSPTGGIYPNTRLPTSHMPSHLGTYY
# In short: as §1
# ELF1 = ELF1 (Homo sapiens, UniProt P32519 1-619); details: protein: recombinant; tags: N-terminal GST; dsDNA, one strand shown
# In short: as §1
# EHF = target: T5, EHF (Homo sapiens, UniProt Q9NZC4 1-300); details: protein: recombinant; tags: N-terminal GST; dsDNA, one strand shown
# T5 sequence: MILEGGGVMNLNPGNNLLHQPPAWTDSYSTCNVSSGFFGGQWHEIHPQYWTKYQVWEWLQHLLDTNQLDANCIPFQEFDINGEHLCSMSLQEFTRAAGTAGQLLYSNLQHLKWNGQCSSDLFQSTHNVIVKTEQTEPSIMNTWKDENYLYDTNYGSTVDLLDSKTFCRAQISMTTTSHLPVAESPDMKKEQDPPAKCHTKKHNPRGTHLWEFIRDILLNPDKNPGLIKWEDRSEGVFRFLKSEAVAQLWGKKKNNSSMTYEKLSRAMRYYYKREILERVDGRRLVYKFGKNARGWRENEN
# In short: as §1
# SPI1 = SPI1 (Homo sapiens, UniProt P17947 1-270); details: protein: recombinant; tags: N-terminal GST; dsDNA, one strand shown
# In short: as §1
# SPIB = SPIB (Homo sapiens, UniProt Q01892 1-262); details: protein: recombinant; tags: N-terminal GST; dsDNA, one strand shown
# In short: as §1
# ELK3 = target: T6, ELK3 (Homo sapiens, UniProt P41970 1-407); details: protein: recombinant; tags: N-terminal GST; dsDNA, one strand shown
# T6 sequence: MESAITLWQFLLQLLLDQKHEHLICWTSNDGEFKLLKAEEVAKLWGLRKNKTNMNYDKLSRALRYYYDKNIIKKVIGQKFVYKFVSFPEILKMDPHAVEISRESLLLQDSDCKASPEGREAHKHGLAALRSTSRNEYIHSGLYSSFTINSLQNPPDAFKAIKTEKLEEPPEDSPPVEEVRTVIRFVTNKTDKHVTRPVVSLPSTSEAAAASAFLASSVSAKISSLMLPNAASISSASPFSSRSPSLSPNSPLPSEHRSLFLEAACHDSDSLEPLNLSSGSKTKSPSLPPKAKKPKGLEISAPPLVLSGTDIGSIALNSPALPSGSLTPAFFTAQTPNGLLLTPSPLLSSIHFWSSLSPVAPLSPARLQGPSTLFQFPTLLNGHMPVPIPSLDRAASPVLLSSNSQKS
# In short: as §1
# FEV = target: T7, FEV (Homo sapiens, UniProt Q99581 1-238); details: protein: recombinant; tags: N-terminal GST; dsDNA, one strand shown
# T7 sequence: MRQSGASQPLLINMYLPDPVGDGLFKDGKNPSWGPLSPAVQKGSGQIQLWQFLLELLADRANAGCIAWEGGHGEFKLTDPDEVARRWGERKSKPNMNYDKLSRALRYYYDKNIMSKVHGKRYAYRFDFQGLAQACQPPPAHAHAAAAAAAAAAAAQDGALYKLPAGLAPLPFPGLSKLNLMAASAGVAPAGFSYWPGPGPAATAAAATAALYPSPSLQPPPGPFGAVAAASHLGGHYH
# In short: as §1
# ETV5 = ETV5 (Homo sapiens, UniProt P41161 1-510); details: protein: recombinant; tags: N-terminal GST; dsDNA, one strand shown
# In short: as §1
# HSF1 = HSF1 (Homo sapiens, UniProt Q00613 1-529); details: protein: recombinant; tags: N-terminal GST; chain copies: 3; dsDNA, one strand shown
# In short: as §1
# SPIC = target: T8, SPIC (Homo sapiens, UniProt Q8N5J4 1-248); details: protein: recombinant; tags: N-terminal GST; dsDNA, one strand shown
# T8 sequence: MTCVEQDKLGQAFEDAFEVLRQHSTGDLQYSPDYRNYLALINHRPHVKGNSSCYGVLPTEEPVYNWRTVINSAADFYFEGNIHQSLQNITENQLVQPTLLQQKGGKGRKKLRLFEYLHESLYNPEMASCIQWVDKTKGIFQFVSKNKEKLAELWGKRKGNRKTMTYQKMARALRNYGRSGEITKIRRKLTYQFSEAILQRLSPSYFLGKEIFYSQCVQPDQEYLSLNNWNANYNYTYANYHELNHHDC
# In short: as §1
# ELF4 = ELF4 (Homo sapiens, UniProt Q99607 1-663); details: protein: recombinant; tags: N-terminal GST; dsDNA, one strand shown
# In short: as §1
# ELK4 = target: T9, ELK4 (Homo sapiens, UniProt P28324-2 1-405); details: protein: recombinant; tags: N-terminal GST; dsDNA, one strand shown
# T9 sequence: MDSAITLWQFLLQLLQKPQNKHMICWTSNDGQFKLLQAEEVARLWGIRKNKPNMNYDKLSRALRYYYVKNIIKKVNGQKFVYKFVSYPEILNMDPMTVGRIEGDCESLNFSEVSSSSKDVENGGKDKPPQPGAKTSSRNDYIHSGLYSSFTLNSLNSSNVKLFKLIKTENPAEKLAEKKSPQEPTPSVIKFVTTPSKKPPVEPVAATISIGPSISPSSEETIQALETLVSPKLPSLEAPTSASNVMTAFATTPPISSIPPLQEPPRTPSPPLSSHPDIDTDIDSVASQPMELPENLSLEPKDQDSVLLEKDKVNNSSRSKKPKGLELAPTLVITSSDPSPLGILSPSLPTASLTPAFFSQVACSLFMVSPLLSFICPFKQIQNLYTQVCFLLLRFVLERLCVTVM
# In short: as §1
# ETV2 = target: T10, ETV2 (Homo sapiens, UniProt O00321 1-342); details: protein: recombinant; tags: N-terminal GST; dsDNA, one strand shown
# T10 sequence: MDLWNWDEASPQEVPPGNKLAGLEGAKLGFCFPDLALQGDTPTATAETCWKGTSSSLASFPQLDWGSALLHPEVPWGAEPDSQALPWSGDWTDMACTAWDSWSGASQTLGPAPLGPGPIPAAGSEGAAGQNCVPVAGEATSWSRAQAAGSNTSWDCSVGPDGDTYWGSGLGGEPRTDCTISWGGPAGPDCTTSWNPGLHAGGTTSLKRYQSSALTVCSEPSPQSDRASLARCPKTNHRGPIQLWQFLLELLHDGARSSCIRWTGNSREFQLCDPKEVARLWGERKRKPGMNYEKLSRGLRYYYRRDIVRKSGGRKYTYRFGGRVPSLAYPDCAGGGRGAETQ
# In short: as §1
# ELF3 = target: T11, ELF3 (Homo sapiens, UniProt P78545 1-371); details: protein: recombinant; tags: N-terminal GST; dsDNA, one strand shown
# T11 sequence: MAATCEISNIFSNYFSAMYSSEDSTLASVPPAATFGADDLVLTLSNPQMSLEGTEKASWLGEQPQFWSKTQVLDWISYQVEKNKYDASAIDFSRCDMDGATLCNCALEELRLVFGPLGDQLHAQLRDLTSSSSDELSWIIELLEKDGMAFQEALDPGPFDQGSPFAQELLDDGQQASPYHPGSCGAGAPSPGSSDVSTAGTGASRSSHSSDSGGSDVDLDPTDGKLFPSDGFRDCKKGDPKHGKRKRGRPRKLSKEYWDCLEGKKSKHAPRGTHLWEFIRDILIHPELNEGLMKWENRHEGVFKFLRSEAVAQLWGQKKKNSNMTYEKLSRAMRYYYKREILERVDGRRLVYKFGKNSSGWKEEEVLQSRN
# In short: as §1
# CRX = CRX (Homo sapiens, UniProt O43186 1-299); details: protein: recombinant; tags: N-terminal GST; dsDNA, one strand shown
# In short: as §1
# ETV1 = ETV1 (Homo sapiens, UniProt P50549 1-477); details: protein: recombinant; tags: N-terminal GST; dsDNA, one strand shown
# In short: as §1
# Sequence of ELF4 (Q99607 whole entry): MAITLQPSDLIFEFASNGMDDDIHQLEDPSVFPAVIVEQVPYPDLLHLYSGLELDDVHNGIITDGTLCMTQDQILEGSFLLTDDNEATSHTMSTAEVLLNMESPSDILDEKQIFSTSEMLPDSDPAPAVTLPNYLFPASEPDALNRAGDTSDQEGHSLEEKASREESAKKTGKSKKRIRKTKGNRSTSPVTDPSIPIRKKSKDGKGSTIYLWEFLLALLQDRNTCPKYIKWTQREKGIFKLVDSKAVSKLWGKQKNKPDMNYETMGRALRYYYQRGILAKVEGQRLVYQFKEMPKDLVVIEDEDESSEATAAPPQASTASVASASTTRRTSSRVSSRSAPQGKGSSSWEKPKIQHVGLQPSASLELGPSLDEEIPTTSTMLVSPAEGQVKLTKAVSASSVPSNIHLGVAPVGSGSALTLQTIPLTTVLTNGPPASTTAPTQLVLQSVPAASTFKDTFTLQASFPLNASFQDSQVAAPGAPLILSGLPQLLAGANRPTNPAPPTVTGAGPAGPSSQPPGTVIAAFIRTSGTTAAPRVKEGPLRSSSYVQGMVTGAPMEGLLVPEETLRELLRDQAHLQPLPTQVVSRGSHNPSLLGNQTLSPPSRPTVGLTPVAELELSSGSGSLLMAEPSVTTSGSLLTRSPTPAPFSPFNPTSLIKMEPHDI
# Sequence of ELF1 (P32519 whole entry): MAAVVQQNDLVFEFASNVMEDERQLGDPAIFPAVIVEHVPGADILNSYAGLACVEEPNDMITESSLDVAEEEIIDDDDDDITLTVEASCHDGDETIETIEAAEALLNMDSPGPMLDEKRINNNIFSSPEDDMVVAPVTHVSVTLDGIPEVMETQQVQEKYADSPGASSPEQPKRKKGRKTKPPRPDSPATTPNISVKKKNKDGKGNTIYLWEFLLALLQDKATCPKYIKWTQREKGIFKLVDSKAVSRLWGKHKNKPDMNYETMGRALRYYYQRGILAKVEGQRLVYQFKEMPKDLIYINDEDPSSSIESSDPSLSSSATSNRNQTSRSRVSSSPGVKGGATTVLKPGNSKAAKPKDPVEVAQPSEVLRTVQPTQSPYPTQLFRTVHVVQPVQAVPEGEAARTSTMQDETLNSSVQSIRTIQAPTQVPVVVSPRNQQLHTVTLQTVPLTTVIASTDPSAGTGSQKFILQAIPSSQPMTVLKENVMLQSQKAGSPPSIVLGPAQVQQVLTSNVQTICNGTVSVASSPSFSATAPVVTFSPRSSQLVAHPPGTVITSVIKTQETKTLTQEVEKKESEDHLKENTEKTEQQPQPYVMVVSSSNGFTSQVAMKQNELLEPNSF
# Sequence of ETV5 (P41161 whole entry): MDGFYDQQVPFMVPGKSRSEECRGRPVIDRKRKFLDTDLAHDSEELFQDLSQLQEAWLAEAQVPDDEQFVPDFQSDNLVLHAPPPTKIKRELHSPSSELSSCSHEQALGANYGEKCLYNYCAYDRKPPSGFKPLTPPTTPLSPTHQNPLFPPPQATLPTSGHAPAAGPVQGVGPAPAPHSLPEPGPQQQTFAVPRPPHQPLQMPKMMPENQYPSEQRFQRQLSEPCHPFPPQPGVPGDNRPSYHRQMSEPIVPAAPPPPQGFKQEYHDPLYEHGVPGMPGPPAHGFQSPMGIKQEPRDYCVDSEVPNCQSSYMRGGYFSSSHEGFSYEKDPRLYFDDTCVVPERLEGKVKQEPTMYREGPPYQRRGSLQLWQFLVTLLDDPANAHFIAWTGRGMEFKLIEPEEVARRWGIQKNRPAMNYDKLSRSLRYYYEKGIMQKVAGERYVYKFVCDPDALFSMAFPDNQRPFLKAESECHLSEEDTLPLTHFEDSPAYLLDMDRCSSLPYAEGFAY
# Sequence of ETV1 (P50549 whole entry): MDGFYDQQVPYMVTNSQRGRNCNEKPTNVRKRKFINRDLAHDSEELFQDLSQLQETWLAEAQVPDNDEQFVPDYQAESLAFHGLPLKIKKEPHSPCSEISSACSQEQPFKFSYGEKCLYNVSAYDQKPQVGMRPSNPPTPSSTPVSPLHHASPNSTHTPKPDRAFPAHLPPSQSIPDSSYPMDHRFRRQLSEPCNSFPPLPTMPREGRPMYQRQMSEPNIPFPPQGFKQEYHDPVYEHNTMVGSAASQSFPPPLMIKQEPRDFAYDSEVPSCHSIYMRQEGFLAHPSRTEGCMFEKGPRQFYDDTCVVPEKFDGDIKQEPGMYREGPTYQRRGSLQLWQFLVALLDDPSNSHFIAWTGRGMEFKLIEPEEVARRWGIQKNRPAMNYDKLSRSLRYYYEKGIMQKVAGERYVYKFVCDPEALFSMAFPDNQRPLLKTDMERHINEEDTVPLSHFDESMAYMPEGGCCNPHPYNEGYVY
# Sequence of HSF1 (Q00613 whole entry): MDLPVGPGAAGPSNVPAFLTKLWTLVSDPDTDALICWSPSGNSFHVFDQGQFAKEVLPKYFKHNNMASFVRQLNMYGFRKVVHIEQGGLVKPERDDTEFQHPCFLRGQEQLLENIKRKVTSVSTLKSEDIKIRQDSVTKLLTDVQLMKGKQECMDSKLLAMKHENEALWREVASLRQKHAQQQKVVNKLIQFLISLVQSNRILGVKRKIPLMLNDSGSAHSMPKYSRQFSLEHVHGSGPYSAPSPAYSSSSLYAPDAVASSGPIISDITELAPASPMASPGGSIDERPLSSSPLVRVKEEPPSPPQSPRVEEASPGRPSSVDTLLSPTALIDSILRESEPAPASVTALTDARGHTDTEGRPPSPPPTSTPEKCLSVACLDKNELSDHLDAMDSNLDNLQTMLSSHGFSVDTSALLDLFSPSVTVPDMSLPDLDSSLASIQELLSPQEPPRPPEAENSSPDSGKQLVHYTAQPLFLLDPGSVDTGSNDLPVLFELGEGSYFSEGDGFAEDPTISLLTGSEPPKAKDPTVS
# Sequence of SPIB (Q01892 whole entry): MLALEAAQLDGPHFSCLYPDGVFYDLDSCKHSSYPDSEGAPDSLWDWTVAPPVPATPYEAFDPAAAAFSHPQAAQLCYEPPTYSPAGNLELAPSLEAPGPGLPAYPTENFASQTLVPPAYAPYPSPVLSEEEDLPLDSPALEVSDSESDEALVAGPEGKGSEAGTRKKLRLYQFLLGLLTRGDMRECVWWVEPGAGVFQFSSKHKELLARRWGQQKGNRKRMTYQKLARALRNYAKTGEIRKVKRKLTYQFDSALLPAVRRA
# Sequence of CRX (O43186 whole entry): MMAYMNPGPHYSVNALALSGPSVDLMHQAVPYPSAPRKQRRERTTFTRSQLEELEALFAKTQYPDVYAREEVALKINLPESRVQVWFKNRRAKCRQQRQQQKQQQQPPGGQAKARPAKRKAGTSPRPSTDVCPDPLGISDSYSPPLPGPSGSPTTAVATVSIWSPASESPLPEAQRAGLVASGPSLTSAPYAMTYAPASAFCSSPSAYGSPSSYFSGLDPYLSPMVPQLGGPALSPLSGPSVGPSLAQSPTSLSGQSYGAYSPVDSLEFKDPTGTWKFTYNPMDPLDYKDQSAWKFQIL
sequence,measurement,setting,value
ACGAAA,binding signal,FLI1,"1.2 fold enrichment (6-mer frequency, TF over GST control)"
same,binding signal,ELK1,"1.12 fold enrichment (6-mer frequency, TF over GST control)"
same,binding signal,GABPA,"1.15 fold enrichment (6-mer frequency, TF over GST control)"
same,binding signal,ERG,"1.14 fold enrichment (6-mer frequency, TF over GST control)"
same,binding signal,ELF1,"1.13 fold enrichment (6-mer frequency, TF over GST control)"
same,binding signal,EHF,"1.19 fold enrichment (6-mer frequency, TF over GST control)"
same,binding signal,SPI1,"1.14 fold enrichment (6-mer frequency, TF over GST control)"
same,binding signal,SPIB,"1.16 fold enrichment (6-mer frequency, TF over GST control)"
same,binding signal,ELK3,"1.07 fold enrichment (6-mer frequency, TF over GST control)"
same,binding signal,FEV,"1.15 fold enrichment (6-mer frequency, TF over GST control)"
same,binding signal,ETV5,"1.15 fold enrichment (6-mer frequency, TF over GST control)"
same,binding signal,HSF1,"1.44 fold enrichment (6-mer frequency, TF over GST control)"
same,binding signal,SPIC,"1.02 fold enrichment (6-mer frequency, TF over GST control)"
same,binding signal,ELF4,"1.16 fold enrichment (6-mer frequency, TF over GST control)"
same,binding signal,ELK4,"1.24 fold enrichment (6-mer frequency, TF over GST control)"
same,binding signal,ETV2,"1.13 fold enrichment (6-mer frequency, TF over GST control)"
same,binding signal,ELF3,"1.19 fold enrichment (6-mer frequency, TF over GST control)"
same,binding signal,CRX,"1.09 fold enrichment (6-mer frequency, TF over GST control)"
same,binding signal,ETV1,"1.12 fold enrichment (6-mer frequency, TF over GST control)"
